Assay outcomes as filed in PubChem BioAssay.
PHOSPHO1 block = blocks human PHOSPHO1 phosphatase activity; inhibition, % at 13.3 µM; Q8TCT1; 1.1% of 290,000 active; recombinant PHOSPHO1, absorbance phosphatase assay; in the data active = inhibition above about 60%
Target sequence (Q8TCT1 whole entry, looked up): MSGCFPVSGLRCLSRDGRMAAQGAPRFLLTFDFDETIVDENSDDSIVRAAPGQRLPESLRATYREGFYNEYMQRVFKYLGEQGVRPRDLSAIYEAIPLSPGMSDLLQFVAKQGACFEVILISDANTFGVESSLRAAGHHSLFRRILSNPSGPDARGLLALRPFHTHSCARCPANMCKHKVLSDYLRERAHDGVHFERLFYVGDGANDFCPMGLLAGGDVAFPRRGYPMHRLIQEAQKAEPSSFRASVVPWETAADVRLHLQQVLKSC
ALR inh = blocks human ALR sulfhydryl oxidase activity; P55789; purified ALR, DTT oxidation, H2O2 HRP-luminol luminescence; inhibition, % (concentration not given with the values); 3.8% of 290,000 active;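 active = mean replicate inhibition above about 79%, with every replicate also reaching it, limit read from the data; inconclusive = only one of the two criteria met; inactive = mean below limit and not every replicate reaching it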
Target sequence (P55789 whole entry, looked up): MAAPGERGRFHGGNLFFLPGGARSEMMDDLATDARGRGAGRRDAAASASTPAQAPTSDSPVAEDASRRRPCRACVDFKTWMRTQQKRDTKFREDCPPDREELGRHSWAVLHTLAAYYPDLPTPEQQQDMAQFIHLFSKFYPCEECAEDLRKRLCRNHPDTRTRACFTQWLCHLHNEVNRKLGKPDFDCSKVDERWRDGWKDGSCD
PfM18AAP inh = PfM18AAP enzyme inhibition | recombinant PfM18AAP, H-Glu-NHMec fluorogenic cleavage | inhibition, % at 7.35 µM | 1.2% of 290,000 active;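 active = inhibition above the campaign mean inhibition over all tested compounds plus 3 SD, cut at about 28% in these data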
PfG6PD inh = PfG6PD (Plasmodium falciparum) enzyme inhibition. PfGluPho enzyme, NADPH resazurin-diaphorase fluorescence. inhibition, % at 20 µM. 0.78% of 350,000 active;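 active = inhibition reaching at least a set limit at 20 µM in the primary screen, cut at about 59% in these data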
H9c2 protect = protects H9c2 cardiomyocytes from peroxide injury; H2O2 injury protection, ATPLite, 2 h; protection from H2O2 cell death, % at 20 µM; 0.63% of 360,000 active;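 active = compounds giving at least 50% protection of heart cells from peroxide-induced death in the single-dose screen, raw or plate-pattern-corrected value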
Of the large screens only hits and unclear results are named; the others gave an inactive call. This is a sample that favours compounds with a hit; in the whole collection about 5.6% have one here.

O=C(NCc1ccccc1)C1CCN(c2nc(-c3ccccc3)nc3c2CCC3)CC1	none
c1ccc(Sc2ccncc2)cc1	none (no result: PHOSPHO1 block, ALR inh, PfM18AAP inh)
CCN(CC)CC(=O)N1c2ccccc2Sc2ccccc21	none
COc1cc(N=Nc2ccccc2C(=O)O)ccc1O	ALR inh 98
CC(C)C[C@H](NC(=O)C1CC(=O)N(c2ccc3c(c2)OCO3)C1)C(=O)NC1CCCC1 (some centres not stated)	PHOSPHO1 block 70.1
Cc1ccc(F)c(S(=O)(=O)NC(=O)C2(C)CCN2C(=O)c2ccccc2)c1 (configuration not stated)	none (no result: PHOSPHO1 block, ALR inh, PfM18AAP inh, PfG6PD inh)
CCCCNC(=S)NNC(=O)c1c(Cl)c(C)nn1C	none
CCn1c(COc2ccc(C)cc2)nnc1SCC(=O)C(C)(C)C	none
COc1nc(N/N=C/c2cc3c(cc2Br)OCO3)nc(N2CCOCC2)n1	H9c2 protect 53.8
CN(CC(=O)Nc1cccc(F)c1)C(=O)CCc1nc2ccccc2c(=O)[nH]1	H9c2 protect 65 (no result: PHOSPHO1 block, PfM18AAP inh)
CC(C(=O)Nc1ccc(N(C)C)cc1)N1C(=O)c2ccccc2S1(=O)=O (configuration not stated)	ALR inh 98.8 (no result: PHOSPHO1 block, PfM18AAP inh)
O=C(NCCc1ccccc1)C1CC(=O)N(c2ccc3c(c2)OCCO3)C1 (configuration not stated)	none (no result: PHOSPHO1 block, ALR inh, PfM18AAP inh)
Cc1ccc(SCC(=O)Nc2ccc(S(=O)(=O)Nc3nccs3)cc2)cc1	none
CCc1nnc(NC(=O)CSc2nnc(CNc3ccc(OC)cc3)n2C)s1	H9c2 protect 68.3 (no result: ALR inh)
CCC(C)(C)C1CCc2c(sc(N)c2C(N)=O)C1 (configuration not stated)	ALR inh inconclusive
CCc1ccc(NC(=O)CSc2ccc(-c3ccccn3)nn2)cc1	H9c2 protect 50.1
COCCNC(=O)c1cc(-c2ccc3c(c2)OCO3)on1	PHOSPHO1 block 69
CCOc1ccc(-c2c(C(=O)N/N=C/c3cccc(Br)c3)nnn2-c2nonc2N)cc1	none
CC(Oc1ccc(Br)cc1)C(=O)Nc1cc(Cl)ccc1N1CCN(C)CC1 (configuration not stated)	none (no result: PHOSPHO1 block, PfM18AAP inh)
CCCCNS(=O)(=O)c1cccc(NC(=O)[C@H]2C[C@H](O)[C@@H](CO)O2)c1	none (no result: PHOSPHO1 block, ALR inh, PfM18AAP inh, PfG6PD inh)
COc1cccc(C(=O)NCCS(=O)(=O)N2CC(C)CC(C)C2)c1 (configuration not stated)	none (no result: PHOSPHO1 block, PfM18AAP inh)
N#CC1=C(N)Oc2c(ccc3cccnc23)C1c1cccnc1 (configuration not stated)	H9c2 protect 83
COc1cccc(C(=O)NC2CCN(CC(=O)Nc3ccccc3Cl)CC2)c1	none
Cc1ccc(S(=O)(=O)CCC(=O)N(CCCN2CCOCC2)c2nc3ccccc3s2)cc1	ALR inh 98 (no result: PHOSPHO1 block, PfM18AAP inh)
Cc1nc(N/N=C/c2ccccn2)sc1C	ALR inh 96.9 (no result: H9c2 protect)
C=CCn1c(-c2cc(Cl)ccc2OC)n[nH]c1=S	PHOSPHO1 block 92
C/C(=N\NC(=O)c1ccc(N/N=C(\C)c2ccncc2)cc1)c1ccncc1	ALR inh 98.2
Cc1cccc(C)c1NC(=O)CN1C(=O)COc2ccccc21	none
O=c1c2c3n(c(=O)nc2[nH]n1-c1ccccc1)CCCCC3	none
COCc1cc(C)nc(N/N=C/c2ccc(-c3ccc(C(=O)O)c(Cl)c3)o2)c1C#N	ALR inh 98 (no result: PfG6PD inh, H9c2 protect)
COc1ccc(CCN2C(=O)CC(NNC(=O)c3cccc(O)c3)C2=O)cc1 (configuration not stated)	ALR inh 95
Cc1ccc(Cn2cc(/C=N/Nc3ccc([N+](=O)[O-])cn3)c3ccccc32)cc1	PfM18AAP inh 54.1
Cn1c(CNC(=O)CNC(=O)c2ccc(C(C)(C)C)cc2)cc(=O)n(C)c1=O	none
COc1cccc(NC(=O)c2c([N+](=O)[O-])cnn2C)c1	ALR inh 96 (no result: PHOSPHO1 block)
O=C1c2cccc3c([N+](=O)[O-])ccc(c23)C(=O)N1c1nccs1	PHOSPHO1 block 97, PfG6PD inh 60
COc1cc2c(cc1OC)CN(C(=O)CN1CCN(S(=O)(=O)c3ccc(C)c(C)c3)CC1)CC2	none
O=C(COC(=O)CCc1nc2ccccc2c(=O)[nH]1)Nc1c(Cl)cccc1C(F)(F)F	H9c2 protect 52 (no result: PHOSPHO1 block, PfM18AAP inh)
CCOC(=O)C1CCCN(c2c(NCCCN(CC)c3ccccc3)c(=O)c2=O)C1 (configuration not stated)	ALR inh 98
O=C(O)CN1C(=O)/C(=C\c2cccc(OCc3ccc(F)cc3)c2)SC1=S	none
COc1ccccc1CNC(=O)N/C=C/c1ccc(Cl)cc1	none (no result: ALR inh)
CCNC(=O)c1sc(=S)n(CC)c1N	ALR inh 99
C[n+]1cc[nH]c1SCC(=O)c1ccccc1	PHOSPHO1 block 60.0
Cc1ccc(NC(=O)CSCC#N)cc1Cl	ALR inh 99
CN(C(=O)c1cccc(NC(=O)Cc2cccc(NC(=O)C3CCN(C(=O)C4CCCCC4)CC3)c2)c1)C1CCC1	none (no result: PHOSPHO1 block, ALR inh, PfM18AAP inh)
CC(C)OCCCNC(=O)C1CCC(=O)N1C(C)C (configuration not stated)	none
Cc1ccc(C(=O)C(C)OC(=O)Cc2n[nH]c(=O)c3ccccc23)cc1 (configuration not stated)	none (no result: PHOSPHO1 block, PfM18AAP inh)
CCOc1ccccc1NC(=O)NNC(=O)COc1cccc(C)c1C	none
Clc1ccc(-c2nc3ncccn3c2Nc2ccc3c(c2)OCCO3)cc1	none
O=C(NNc1ccccn1)C(=O)NNS(=O)(=O)c1ccc(F)cc1	ALR inh 99
O=C(O)c1cccc(S(=O)(=O)Nc2ccc3oc(=O)sc3c2)c1	PfM18AAP inh 42
COc1ccccc1Oc1ncnc2sccc12	PHOSPHO1 block 61
CCN(CC)S(=O)(=O)c1cccc(-c2n[nH]c(=S)n2CC(C)C)c1	none
CC(=O)Nc1cccc(NC(=O)c2cc(-c3cccnc3)nc3ccc(Cl)cc23)c1	H9c2 protect 65.3
Cc1ccc(N2C(=O)CN(Cc3cccs3)C2=S)cc1C	ALR inh 96
Cc1nnc(SCC(=O)N2CCN(S(=O)(=O)c3ccccc3)CC2)[nH]c1=O	none
CCOC(=O)C1=C(C)NC(C)=C(C(=O)OCC)C1c1cccc([N+](=O)[O-])c1	none (no result: PHOSPHO1 block, ALR inh, PfM18AAP inh)
Cc1cc(C(=O)N2CCN(c3ncccn3)CC2)c2cc(F)ccc2n1	none
Cc1ccc(OCC(=O)Nc2cccc(O)c2)cc1C	ALR inh 98
COCc1ccc(C(=O)N2CCCC(Nc3ccc(F)c(F)c3)C2)s1 (configuration not stated)	none
COc1ccccc1/C=C/C=N/n1c(-c2ccncc2)n[nH]c1=S	PHOSPHO1 block 78.7
C[n+]1cc[nH]c1SCC(=O)c1ccc(Cl)cc1	none
CCSCc1nnc(SCC(=O)Nc2nccs2)n1CC	PHOSPHO1 block 60
COC1(OC)N=C(N)C2(C#N)C(c3ccc(C)cc3)C12C#N (configuration not stated)	none
CC(Sc1nc(N)cc(=O)[nH]1)C(=O)Nc1cccc(Cl)c1 (configuration not stated)	none
O=C(Nc1ccccc1N1CCCC1)c1ccc(Br)o1	ALR inh 98.4
